Results: article PMC5540273 (PLoS ONE, 2017)

How the values were obtained:
Conditions in all cases: concentration: 1 μM, replicates: in singlicate; n = 1
[1] = tested on: T1, RSK2(Kin.Dom.2-C-terminal)
T1 construct: gene RPS6KA3

[2] = tested on: T2, RSK3(Kin.Dom.1-N-terminal)
T2 construct: gene RPS6KA2

[3] = tested on: T3, RSK3(Kin.Dom.2-C-terminal)
T3 construct: gene RPS6KA2

[4] = tested on: T4, RSK4(Kin.Dom.1-N-terminal)
T4 construct: gene RPS6KA6

[5] = tested on: T5, RSK4(Kin.Dom.2-C-terminal)
T5 construct: gene RPS6KA6

[6] = tested on: S6K1
[7] = tested on: SBK1
[8] = tested on: SGK2
[9] = tested on: SGK3
[10] = tested on: SGK
[11] = tested on: SIK2
[12] = tested on: SIK
[13] = tested on: SLK
[14] = tested on: T6, SNARK
T6 construct: gene NUAK2

[15] = tested on: SNRK
[16] = tested on: SRC
[17] = tested on: SRMS
[18] = tested on: SRPK1
[19] = tested on: SRPK2
[20] = tested on: SRPK3
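Also: KINOMEscan kinase panel screen.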

SMILES | %Inh [1] [%] | %Inh [2] [%] | %Inh [3] [%] | %Inh [4] [%] | %Inh [5] [%] | %Inh [6] [%] | %Inh [7] [%] | %Inh [8] [%] | %Inh [9] [%] | %Inh [10] [%] | %Inh [11] [%] | %Inh [12] [%] | %Inh [13] [%] | %Inh [14] [%] | %Inh [15] [%] | %Inh [16] [%] | %Inh [17] [%] | %Inh [18] [%] | %Inh [19] [%] | %Inh [20] [%]
Fc1cccc(COc2nnc(-c3ccc4c(c3)CCO4)o2)c1 | 35 | 0 | 22 | 0 | 8 | 0 | 0 | 0 | 0 | 0 | 0 | 0 | 0 | 0 | 0 | 0 | 5 | 0 | 0 | 7
Cn1cncc1-c1ccc2ncnc(Nc3ccc(OCc4ccccc4)cc3)c2c1 [GW320571] | 20 | 23 | 0 | 19 | 0 | 2 | 28 | 0 | 0 | 0 | 13 | 6 | 19 | 0 | 86 | 2 | 0 | 0 | 0 | 25
COc1ccccc1CNC(=O)c1cc(C(=O)c2ccccc2C)c[nH]1 [GSK364507] | 0 | 4 | 0 | 0 | 0 | 11 | 16 | 1 | 0 | 0 | 0 | 14 | 5 | 0 | 0 | 0 | 0 | 26 | 0 | 0
C[C@@H]1CCCCN1c1cc(-c2ccc3c(N)n[nH]c3c2)nc(N)n1 [GSK2258759] | 0 | 0 | 19 | 0 | 24 | 0 | 0 | 0 | 3 | 0 | 0 | 0 | 0 | 2 | 0 | 0 | 0 | 0 | 0 | 0
COc1cccc(-c2cc(-c3c[nH]nc3-c3ccccn3)ccn2)c1 [GW680338] | 33 | 0 | 0 | 0 | 48 | 6 | 15 | 4 | 7 | 7 | 0 | 0 | 0 | 11 | 0 | 0 | 2 | 96.8 | 8 | 0
Cc1ccc(C(=O)Nc2ccc(Nc3ccnc4cc(-c5ccccn5)ccc34)cc2O)cc1.Cl [GW440146] | 4 | 6 | 0 | 0 | 1 | 7 | 10 | 0 | 0 | 0 | 0 | 18 | 0 | 0 | 0 | 56 | 80 | 27 | 0 | 3
Nc1ncnc2[nH]c(-c3ccccc3)nc12 [AH5015] | 6 | 0 | 0 | 9 | 34 | 22 | 78 | 5 | 18 | 21 | 5 | 0 | 14 | 3 | 100 | 29 | 2 | 12 | 0 | 0
COc1cc2nccc(Nc3ccc(NC(=O)c4ccc(C)cc4)c(O)c3)c2cc1OC.Cl [GW440132] | 4 | 4 | 0 | 0 | 0 | 0 | 10 | 5 | 0 | 0 | 0 | 16 | 44 | 0 | 0 | 20 | 71 | 18 | 0 | 0
COC(=O)c1c(-c2ccccc2)c2cc(OC)ccc2c(=O)n1Cc1ccccc1 | 41 | 8 | 21 | 0 | 27 | 8 | 2 | 0 | 16 | 0 | 6 | 1 | 0 | 12 | 1 | 8 | 0 | 5 | 9 | 11
COc1ccc(Nc2nccc(-c3cccc(NC(=O)c4cc5cc(F)ccc5[nH]4)c3)n2)cc1 [GSK1229782] | 0 | 1 | 0 | 0 | 24 | 16 | 18 | 0 | 0 | 6 | 1 | 17 | 29 | 33 | 0 | 63 | 0 | 44 | 18 | 0
O=C1NC(=O)C(N2CCc3ccccc32)=C1c1ccccc1Cl [SB-373598] | 2 | 0 | 1 | 3 | 6 | 0 | 69 | 2 | 3 | 0 | 6 | 0 | 29 | 11 | 1 | 18 | 98.3 | 0 | 0 | 33
CN1C(=O)C(Nc2ccc(Cl)c(C(=O)O)c2)=C(c2ccc(Cl)cc2)C1=O [SB-404290] | 8 | 0 | 1 | 33 | 0 | 53 | 24 | 9 | 19 | 13 | 0 | 0 | 13 | 8 | 0 | 0 | 19 | 20 | 12 | 15
COC(=O)c1c(-c2ccccc2)c2cc(C(=O)O)ccc2c(=O)n1Cc1ccccc1 | 0 | 0 | 0 | 0 | 5 | 0 | 0 | 25 | 5 | 23 | 0 | 0 | 16 | 5 | 0 | 0 | 0 | 0 | 0 | 0
NC(=O)c1nnc2ccccc2c1N | 13 | 19 | 0 | 33 | 44 | 14 | 1 | 13 | 44 | 0 | 6 | 9 | 0 | 67 | 14 | 6 | 0 | 45 | 0 | 32
Cl.NC(=O)c1cccc(Nc2nccc(Nc3ccc(Oc4cccc(Cl)c4)c(Cl)c3)n2)c1 [GW659008] | 16 | 0 | 18 | 0 | 19 | 0 | 0 | 0 | 0 | 0 | 5 | 12 | 32 | 0 | 0 | 25 | 37 | 0 | 0 | 13
COc1ccc2nc(-c3cccc(C)n3)nc(Nc3ccncc3)c2c1 [GSK204919] | 19 | 19 | 0 | 0 | 26 | 1 | 21 | 0 | 0 | 0 | 2 | 0 | 9 | 0 | 0 | 5 | 0 | 26 | 0 | 16
CCn1c(-c2ccccn2)nc2cnccc21 [SB-736398] | 32 | 5 | 0 | 1 | 0 | 7 | 0 | 2 | 0 | 3 | 3 | 0 | 8 | 0 | 0 | 79 | 0 | 0 | 27 | 5
COc1cccc(NC(=O)NC2CCN(c3ccnc(Nc4ccc(F)cc4)n3)C2)c1 (stereo not drawn) [GSK1379721] | 30 | 5 | 2 | 0 | 0 | 0 | 2 | 0 | 0 | 5 | 0 | 0 | 0 | 0 | 0 | 0 | 0 | 0 | 5 | 0
Cc1cc(N2Cc3ccccc3C2)nc(Nc2ccc(S(=O)(=O)N3CCOCC3)cc2)n1.Cl [GSK1669917] | 0 | 0 | 7 | 0 | 1 | 2 | 16 | 0 | 9 | 0 | 0 | 0 | 0 | 10 | 0 | 0 | 0 | 0 | 0 | 0
O=C(Nc1ccccc1)Nc1cccc(Oc2ccc3nccn3n2)c1 | 32 | 9 | 14 | 0 | 0 | 0 | 0 | 8 | 9 | 0 | 12 | 0 | 12 | 0 | 0 | 0 | 0 | 0 | 3 | 29
COc1ccc(C2=C(Nc3cccc(C(=O)O)c3)C(=O)NC2=O)cc1 [SB-390765] | 8 | 9 | 2 | 16 | 30 | 15 | 35 | 21 | 22 | 29 | 9 | 14 | 7 | 8 | 0 | 3 | 21 | 0 | 0 | 19
